Compound activity: PubChem BioAssay, several laboratories
Only some compounds are listed: those with a hit (about 1.7% of all), similar ones and a draw of the others.
TLR4 MyD88 comp: inhibitors of TLR4-MyD88 association in cells, primary screen, cell-based, HeLa CL3-4, BLA complementation, FRET ratio | inhibition, % at 8.4 µM | HeLa CL3-4 TLR4/MyD88 BLA complementation | Toll-like receptor 4 (Homo sapiens) + Myeloid differentiation primary response protein … | 0.18% of 200,000 active | AID 861, 2007; in the data active means inhibition above about 25%;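 further: 0% = vehicle and 100% = reference inhibitor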
NOD2 RIPK2 PPI: NOD2-RIPK2 binding disruptors in cells, primary screen, fluorescence, CHO cells, BLA complementation; CCF4 ratio; 0.38% of 360,000 active; inhibition, % at 4.98 µM; AID 624267, 2012; Receptor-interacting serine/threonine-protein kinase 2 (Homo sapiens), O43353; in the data active means inhibition above about 21%;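 further: 0% = vehicle only and 100% = reference blocker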
TLR9-MyD88 block: inhibitors of TLR9-MyD88 association in cells, primary screen, cell-based, CHO, BLA complementation, fluorescence; CCF4 FRET ratio; inhibition, % at 4.98 µM; 0.21% of 340,000 active; Toll-like receptor 9 (Homo sapiens) + Myeloid differentiation primary response protein …;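 active means inhibition above the mean over all tested compounds plus 3 SD, cut at about 21% in these data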;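 further: 0% = DMSO only wells and 100% = clavulanate BLA inhibitor control wells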
Myeloid diff MLP: induction of myeloid progenitor differentiation, primary screen, cell-based, flow cytometry, MLPCN library; ER-HoxA9 myeloid progenitors, lysozyme-GFP differentiation; calls only at 10 µM; 1% of 360,000 active;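 active means normalized GFP-positive differentiation at or above the plate's own cutoff, the solvent-only control mean plus 3 SD; inconclusive means no clear call, values can overlap the other calls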;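 further: cells exposed to compound for four days before flow analysis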
ABCB6 inh 2: ABCB6 transporter inhibitors, primary screen, K562-ABCB6 cells, flow cytometry, MLPCN library. K562-ABCB6 porphyrin accumulation, 1 h; stronger effect = lower value. 0.19% of 360,000 active. ATP-binding cassette sub-family B member 6 (Homo sapiens), Q9NP58. fluorescence ratio to DMSO, % at 10 µM;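 active means fluorescence ratio to DMSO below 75%, the collection mean minus 3 SD; inconclusive means too few cells collected in the well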;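 further: signal is porphyrin accumulated inside mitochondria; 100% equals median channel fluorescence of DMSO control wells; lower ratio means ABCB6 inhibition with less porphyrin fluorescence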
Starred values were filed as active, the others as inactive; i = inactive; ? = inconclusive; / = not tested or not shown; + = active, no number.

SMILES | TLR4 MyD88 comp | NOD2 RIPK2 PPI | TLR9-MyD88 block | Myeloid diff MLP | ABCB6 inh 2
CCOC(=O)C1=C(CSc2nc3c(cc2C#N)CCC3)OC(N)=C(C#N)C1c1ccccc1 (centres undefined) | -5 | -1 | -56 | i | 104
COc1cc(NS(=O)(=O)c2ccc3c(c2)oc(=O)n3C)cc(OC)c1OC | -2 | -18 | -9 | + | 96
Cc1ccc(CN2CCC(Oc3cccc(C(=O)NCc4cccnc4)c3)CC2)o1 | / | 2 | -7 | + | 98
O=C1CN(S(=O)(=O)c2cc(Br)ccc2Br)CCN1 | / | 6 | -6 | i | 99
CC1=C(C(=O)N2CCOCC2)CC(CC(=O)NC2CC2)C(=O)N1Cc1ccc(F)cc1 (centres undefined) | / | -1 | / | i | 337
CC1(c2nc3ccccc3[nH]2)c2ccccc2C(=O)N1Cc1ccccc1 (centres undefined) | / | -4 | / | i | 89
Cc1ccc(NC(=O)CCc2nnc3ccc(N4CCC(C)CC4)nn23)nc1 | / | 9 | 0 | i | 101
COc1ccc(NC(=O)CN2CCN(c3nc(-c4cccc(OC)c4)cs3)CC2)cc1 | 9 | 1 | 1 | i | 92
CCOc1cc(/C=C2/SC(=S)N(Cc3ccccc3)C2=O)ccc1O | / | 10 | 3 | + | 233
CC(=O)Nc1ccc(NC(=O)CNC(=O)COc2ccccc2)cc1 | -8 | 2 | -5 | i | 103
COC(=O)c1cc(=O)nc(NN=Cc2ccc(OC)cc2)s1 | / | 13 | / | i | 97
O=C(CCC(=O)NC1CCCCC1)Nc1cccnc1 | / | 5 | 5 | i | 104
Nc1ccc2nc(-c3ccccc3)[nH]c2c1 | 2 | 0 | 13 | + | 94
Cc1ccccc1N1CC(=O)N(c2ccccc2C)CC1=O | 10 | -13 | 1 | i | 93
O=C(CCSCc1cccc(Cl)c1)NCCc1ccc(Cl)cc1 | -6 | 0 | -8 | i | 97
C/C(CC(=O)Nc1cc(C)ccn1)=N\NC(=O)c1cccc(F)c1 | / | 1 | 0 | + | 97
COc1ccc(S(=O)(=O)N2c3ccc(F)cc3CCC2C)cc1 (centres undefined) | / | 9 | 0 | / | 137
C#CCOCCOCCOCCNc1nc(N2CCN(C(=O)[C@H]([C@@H](C)CC)n3cc(CCCCN)nn3)CC2)nc(N2CCN(C(=O)[C@H](CCCCN)n3cc(CC(C)O)nn3)CC2)n1 (some centres undefined) | / | -4 | 4 | + | 100
CCOc1ccc(NS(=O)(=O)c2ccc(OCC)c3ncccc23)cc1 | 6 | -9 | -9 | + | 95
Cc1ccccc1-n1c(SCC(=O)c2c(N)n(C)c(=O)n(C)c2=O)nc2sc3c(c2c1=O)CCCC3 | -3 | -1 | -1 | + | 102
O=C(c1ccoc1)N1CCC2(CC1)Oc1ccc(Cl)cc1C(=O)C21CC(c2ccc(Cl)cc2)=NO1 (centres undefined) | / | -6 | -1 | i | 99
CCCCCn1c(NC(=O)c2ccco2)c(S(=O)(=O)c2ccc(C)cc2)c2nc3ccccc3nc21 | 0 | -4 | -62 | + | 109
CC(C)(C)c1ccc(C(=O)CCCSC2=C(C#N)C(c3ccco3)C3=C(CCCC3=O)N2)cc1 (centres undefined) | 4 | -6 | -13 | i | 57*
COc1cc(C)c(C(=O)CC(=O)c2c(C)cc(OC)cc2C)c(C)c1 | / | 3 | / | + | 96
CCn1nc(C)c(/C=N/NC(=O)Cn2nnc(N)n2)c1C | / | -23 | -7 | + | 99
Cc1nnc(SCCn2c(N3CCC(C)CC3)nc3c2c(=O)[nH]c(=O)n3C)s1 | -8 | -14 | 5 | + | 91
NS(=O)(=O)c1ccc(NC(=O)c2ccc(-c3ccccc3)cc2)cc1 | -5 | 4 | / | i | 94
O=C(/C=C/c1ccc2ccccc2n1)c1cc(Br)ccc1O | / | -5 | -6 | + | 165
CN(C)c1ccc(/C=C(/C#N)C(=O)Nc2nc3c(s2)CCN(Cc2ccccc2)C3)cc1 | / | 0 | 7 | + | 553
